This is an account of results in PubChem BioAssay (Tox21).

Inconclusive results are not listed. Calls of active or inactive are those of the source. Unless noted, the call rests on the fitted dose curve; in most records, active means well fitted curve in the direction sought with a large enough effect in the repeat runs; inconclusive means weak or mixed curves; inactive means no such curve, though single readings can be large; an effect the other way counts as inactive or inconclusive.

A short description of experiment [1]: qHTS assay to identify small molecule antagonists of the androgen receptor (AR) signaling pathway using the MDA cell line in the presence of 0.5 nM R1881 - cell viability counter screen (AID 1259242). Further: nearly all actives have a fitted effect of over 45% in size. The gist of the method:
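Concentration-response screen of compounds for toxicity in MDA-kb2 reporter cells: 16 hr at 37C with 0.5 nM R1881, endpoint live-cell protease fluorescence measured in the reporter wells.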
In general terms: In qHTS, concentration-response curves come from the screen itself.

Experiment [2] can be described thus: qHTS assay to identify small molecule phospholipidosis (PLD) inducers (AID 1259344; active means well fitted curve in the direction sought with a large enough effect; an effect the other way counts as inactive or inconclusive). The gist of the method:
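After 4 h attachment on collagen I, HepG2 cells were dosed with compound alongside LipidTOX Red, kept 24 h at 37 C, fixed, and imaged for lamellar phospholipid pits.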

The nature of experiment [3]: qHTS assay to identify small molecule HDAC inhibitors (AID 1259364).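 Further: wild-type HCT-116 cells with endogenous class I/II HDAC activity; top concentration of the series differs between compounds; nearly all actives have a fitted effect of over 45% in size.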 The gist of the method: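 Screening used wild-type human colon HCT-116 cells incubated overnight, dosed with compounds for 2 hours, and assayed with a homogeneous luminogenic HDAC I/II reagent for 30 minutes at room temperature.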
Experiment [4] in a line: qHTS assay to identify small molecule HDAC inhibitors - cell viability counter screen (AID 1259365). Further: series mostly up to about 92 µM; nearly all actives have a fitted effect of over 50% in size. The gist of the method:
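To flag cytotoxic hits, 1,500 wild-type HCT-116 cells per well, plated the day before, receive test compounds for 2hr at 37 C before CellTiter-Glo reagent and a luminescence read.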

A short description of experiment [5]: qHTS assay to identify small molecule agonists of the sonic hedgehog signaling (Shh) pathway - cell viability counter screen (AID 1259366). Further: nearly all actives have a fitted effect of over 50% in size. The gist of the method:
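Fluorescence from CellTiter-Fluor reports live cells in this counter screen. NIH/3T3-derived Gli1-Luc reporter cells receive test compounds for 24hr at 37C; reagent goes in at 23hr.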

Experiment [6] is described as follows: qHTS assay to identify small molecule antagonists of the sonic hedgehog signaling (Shh) pathway - cell viability counter screen (AID 1259367). Further: nearly all actives have a fitted effect of over 55% in size. The gist of the method: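 Conditioned medium drove Shh signaling in 3T3 Gli1-Luc cells exposed to compounds at 37C and 5% CO2. Viability was determined from CellTiter-Fluor fluorescence, with reagent incubated 1 hr after 23 hr of treatment.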

Experiment [7] is described as follows: qHTS assay to identify small molecule agonists of the sonic hedgehog signaling (Shh) pathway (AID 1259368; calls by dose curve;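 further: NIH/3T3-derived 3T3Gli1-Luc cells carrying a stable Gli1-driven firefly luciferase reporter; series mostly up to about 92 µM; nearly all actives have a fitted effect of over 15% in size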). The gist of the method: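 Hedgehog pathway agonism scored by increased firefly luciferase luminescence in 3T3Gli1-Luc cells treated 24 hr at 37 C; detection used a 30 min room-temperature reagent incubation.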
Experiment [8] in a line: qHTS assay to identify small molecule antagonists of the sonic hedgehog signaling (Shh) pathway (AID 1259369; calls by dose curve; further: nearly all actives have a fitted effect of over 45% in size). The gist of the method: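 NIH/3T3 stable Gli1-Luc clone, 2,000 cells/well, 4hr settle; cpd + conditioned medium 24hr; Luc reagent 30min RT; luminescence.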
For experiment [9], the target named is Estrogen receptor beta (Homo sapiens) (UniProt Q92731). The experiment is described as follows: qHTS assay to identify small molecule agonists of the estrogen receptor beta (ER-beta) signaling pathway (AID 1259377; active means well fitted activation curve with a large enough effect in the signal ratio in the repeat runs, not every such curve was filed as active; the % refers to the signal ratio). The gist of the method:
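Screening used GripTite ER-beta-UAS-bla cells held in 2% charcoal-stripped FBS medium. After overnight (16 hr) compound incubation at 37C, beta-lactamase activity was detected with a FRET substrate by fluorescence.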

For experiment [10] the target is unchanged. The experiment is described as follows: qHTS assay to identify small molecule antagonists of the estrogen receptor beta (ER-beta) signaling pathway (AID 1259378; active means well fitted inhibition curve with a large enough effect in the signal ratio in the repeat runs, not every such curve was filed as active; the % refers to the signal ratio). The gist of the method:
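ER-beta-UAS-bla HEK293T (GripTite) cells in 2% charcoal-stripped FBS medium were preincubated 6 hr at 37C, dosed with compound, then stimulated with 1 nM E2 (final) for 16 hr; beta-lactamase reporter read by B/G FRET fluorescence after 2 hr substrate loading.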

A short description of experiment [11]: qHTS assay to identify small molecule agonists of the androgen receptor (AR) signaling pathway in the presence of an antagonist - cell viability counter screen (AID 1259379).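 Further: MDA-kb2 human breast cancer cells carrying an MMTV luciferase reporter; series mostly up to about 92 µM; nearly all actives have a fitted effect of over 25% in size.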 The gist of the method: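 MDA-kb2 viability measured by CellTiter-Fluor fluorescence in the same wells as the luciferase signal; nilutamide 3.0uM final; 15-point compound titration; 16 hr at 37C.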

Experiment [12] can be described thus: qHTS assay to identify small molecule agonists of the estrogen receptor beta (ER-beta) signaling pathway - cell viability counter screen (AID 1259380). Further: nearly all actives have a fitted effect of over 30% in size. Further: potency means the concentration at half of the fitted maximal effect. The gist of the method:
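Measured: luminescence from CellTiter-Glo after 30 min at room temperature, added to wells already read for the LiveBLAzer FRET reporter (2 hr substrate); ER-beta-UAS-bla HEK293T cells had 16 hr compound treatment at 37C, 5% CO2.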

Experiment [13] can be described thus: qHTS assay to identify small molecule antagonists of the estrogen receptor beta (ER-beta) signaling pathway - cell viability counter screen (AID 1259382). Further: series mostly up to about 92 µM; nearly all actives have a fitted effect of over 55% in size. The gist of the method: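 Readout: luminescence, CellTiter-Glo, same wells as bla assay. System: ER-beta-UAS-bla GripTite HEK293T, 2% charcoal-stripped FBS. Exposure: compounds plus 1nM 17-beta-estradiol, 16 hr, 37C.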

Experiment [14] can be described thus: qHTS assay to identify small molecule agonists or antagonists of the thyroid stimulating hormone receptor (TSHR) signaling pathway - wild type cell line counter screen (AID 1259384; calls by dose curve). The gist of the method: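 Wild-type HEK293 cells were plated 18 h at 37 C/5% CO2, pin-dosed with compound plus Ro20-1724 medium, held 30 min at room temperature, then given cAMP-d2 and anti-cAMP-cryptate; fluorescence was read after 1 h. Fifteen concentrations, triplicate.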

For experiment [15], the target named is Thyrotropin receptor (Homo sapiens) (UniProt P16473). The experiment is described as follows: qHTS assay to identify small molecule antagonists of the thyroid stimulating hormone receptor (TSHR) signaling pathway (AID 1259385; calls by dose curve; further: nearly all actives have a fitted effect of over 20% in size). The gist of the method: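 TSHR-HEK293 cells were plated and held 18 h at 37C/5% CO2, then given compound plus Ro20-1724 and stimulated with TSH at 1.5 ng/mL final. After 30 min at room temperature, cAMP was detected with cAMP-d2/anti-cAMP-cryptate (1 h) by fluorescence.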

The nature of experiment [16]: qHTS assay to identify small molecule agonists of the estrogen receptor alpha (ER-alpha) signaling pathway in the presence of an antagonist - cell viability counter screen (AID 1259386).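 Further: series mostly up to about 92 µM; cells exposed to compounds for 22 h at 37 °C before the viability read; nearly all actives have a fitted effect of over 30% in size.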 The gist of the method:
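The test measures whether compounds kill ER-alpha reporter cells (VM7Luc4E2) under antagonist co-treatment (ICI-182,780, 10.0nM). Fluorescence from CellTiter-Fluor is read after a 22hr exposure.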

The target of experiment [17] is Estrogen receptor (Homo sapiens) (UniProt P03372). The experiment is described as follows: qHTS assay to identify small molecule antagonists of the estrogen receptor alpha (ER-alpha) signaling pathway using the BG1 cell line in the presence of 0.1 nM 17-beta-estradiol (AID 1259244). Further: nearly all actives have a fitted effect of over 50% in size. The gist of the method:
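Compounds were tested against 0.1 nM (final) 17beta-estradiol in VM7Luc4E2 cells, which express full-length ER-alpha and an ERE-luciferase reporter; luminescence was recorded following 22 h exposure.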

Experiment [18] has the same target. The experiment is described as follows: qHTS assay to identify small molecule agonists of the estrogen receptor alpha (ER-alpha) signaling pathway in the presence of an antagonist (AID 1259383; calls by dose curve; further: top concentration of the series differs between compounds; nearly all actives have a fitted effect of over 15% in size). The gist of the method: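 Quantitative HTS confirmation: compounds titrated at 15 concentrations onto estrogen-deprived VM7Luc4E2 cells carrying a four-ERE luciferase construct, with ICI-182,780 present at 10.0nM final. Signal is luminescence after 22hr exposure.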

Experiment [19] concerns the target Androgen receptor (Homo sapiens) (UniProt P10275). The experiment is described as follows: qHTS assay to identify small molecule antagonists of the androgen receptor (AR) signaling pathway using the MDA cell line in the presence of 0.5 nM R1881 (AID 1259243). Further: nearly all actives have a fitted effect of over 50% in size. The gist of the method: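 With R1881 held at 0.5 nM (final), compound effects on MMTV-luciferase expression in MDA-kb2 cells were scored by luminescence after a 16 hr, 37C incubation.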

For experiment [20] the target is unchanged. The experiment is described as follows: qHTS assay to identify small molecule agonists of the androgen receptor (AR) signaling pathway in the presence of an antagonist (AID 1259381; calls by dose curve; further: nearly all actives have a fitted effect of over 15% in size). The gist of the method:
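Luminescent ONE-Glo read, 30min at room temperature, follows 16hr compound exposure (15 concentrations) of MDA-kb2 cells at 37C, 0% CO2, with nilutamide added at 3.0uM final.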

Chain of Estrogen receptor beta (Homo sapiens) (Q92731 whole entry, looked up): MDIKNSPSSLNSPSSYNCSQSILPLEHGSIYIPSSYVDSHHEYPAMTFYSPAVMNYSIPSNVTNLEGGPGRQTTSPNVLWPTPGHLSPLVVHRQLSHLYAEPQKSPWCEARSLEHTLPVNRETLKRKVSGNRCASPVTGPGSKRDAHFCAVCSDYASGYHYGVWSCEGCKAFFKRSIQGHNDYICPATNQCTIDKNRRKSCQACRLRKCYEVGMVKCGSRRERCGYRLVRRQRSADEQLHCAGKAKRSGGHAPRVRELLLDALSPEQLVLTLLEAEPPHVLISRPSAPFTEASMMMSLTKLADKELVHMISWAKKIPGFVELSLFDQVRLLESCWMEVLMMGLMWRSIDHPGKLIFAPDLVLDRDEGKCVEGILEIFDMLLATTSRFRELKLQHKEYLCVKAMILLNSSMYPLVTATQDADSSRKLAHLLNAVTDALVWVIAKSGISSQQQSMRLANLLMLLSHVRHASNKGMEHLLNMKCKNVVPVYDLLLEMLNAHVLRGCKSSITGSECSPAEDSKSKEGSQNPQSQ
Chain of Estrogen receptor (Homo sapiens) (P03372 whole entry, looked up): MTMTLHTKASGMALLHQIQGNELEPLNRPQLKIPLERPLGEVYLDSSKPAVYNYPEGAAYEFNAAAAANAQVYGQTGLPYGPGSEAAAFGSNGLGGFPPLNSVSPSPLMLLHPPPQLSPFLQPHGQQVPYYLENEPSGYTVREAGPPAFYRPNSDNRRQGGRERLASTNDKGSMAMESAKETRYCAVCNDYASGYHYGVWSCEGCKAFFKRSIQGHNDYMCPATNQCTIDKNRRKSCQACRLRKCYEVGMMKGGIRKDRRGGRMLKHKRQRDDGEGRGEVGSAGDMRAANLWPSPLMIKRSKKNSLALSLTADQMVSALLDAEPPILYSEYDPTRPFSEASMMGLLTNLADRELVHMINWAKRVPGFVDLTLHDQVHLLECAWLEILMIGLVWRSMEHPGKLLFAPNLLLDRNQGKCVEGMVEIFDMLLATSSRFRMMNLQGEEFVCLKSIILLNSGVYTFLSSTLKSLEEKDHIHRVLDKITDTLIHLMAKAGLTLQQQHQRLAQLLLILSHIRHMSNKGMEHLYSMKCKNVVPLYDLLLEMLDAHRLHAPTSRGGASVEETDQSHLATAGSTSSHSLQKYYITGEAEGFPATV
Chain of Thyrotropin receptor (Homo sapiens) (P16473 whole entry, looked up): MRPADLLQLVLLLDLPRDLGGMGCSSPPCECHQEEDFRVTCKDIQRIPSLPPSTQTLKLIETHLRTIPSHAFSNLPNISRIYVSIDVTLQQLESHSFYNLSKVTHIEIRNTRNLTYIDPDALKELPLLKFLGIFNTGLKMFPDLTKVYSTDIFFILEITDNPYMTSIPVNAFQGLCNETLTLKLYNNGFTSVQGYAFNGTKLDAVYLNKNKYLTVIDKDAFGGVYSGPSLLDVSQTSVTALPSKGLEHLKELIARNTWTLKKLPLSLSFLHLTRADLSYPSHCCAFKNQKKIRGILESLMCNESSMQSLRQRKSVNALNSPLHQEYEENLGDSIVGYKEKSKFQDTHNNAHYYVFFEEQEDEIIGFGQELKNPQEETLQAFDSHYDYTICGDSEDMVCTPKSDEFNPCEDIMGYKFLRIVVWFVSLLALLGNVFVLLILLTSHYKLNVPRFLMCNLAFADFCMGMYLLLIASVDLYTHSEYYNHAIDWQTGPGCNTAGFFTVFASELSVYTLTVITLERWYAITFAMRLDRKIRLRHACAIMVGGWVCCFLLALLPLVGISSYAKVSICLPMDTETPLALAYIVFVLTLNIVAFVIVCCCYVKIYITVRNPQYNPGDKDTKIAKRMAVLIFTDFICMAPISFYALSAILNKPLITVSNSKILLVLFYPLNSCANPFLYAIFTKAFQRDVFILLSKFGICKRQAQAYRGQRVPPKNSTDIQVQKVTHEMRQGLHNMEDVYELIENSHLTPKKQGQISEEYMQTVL
Chain of Androgen receptor (Homo sapiens) (P10275 whole entry, looked up): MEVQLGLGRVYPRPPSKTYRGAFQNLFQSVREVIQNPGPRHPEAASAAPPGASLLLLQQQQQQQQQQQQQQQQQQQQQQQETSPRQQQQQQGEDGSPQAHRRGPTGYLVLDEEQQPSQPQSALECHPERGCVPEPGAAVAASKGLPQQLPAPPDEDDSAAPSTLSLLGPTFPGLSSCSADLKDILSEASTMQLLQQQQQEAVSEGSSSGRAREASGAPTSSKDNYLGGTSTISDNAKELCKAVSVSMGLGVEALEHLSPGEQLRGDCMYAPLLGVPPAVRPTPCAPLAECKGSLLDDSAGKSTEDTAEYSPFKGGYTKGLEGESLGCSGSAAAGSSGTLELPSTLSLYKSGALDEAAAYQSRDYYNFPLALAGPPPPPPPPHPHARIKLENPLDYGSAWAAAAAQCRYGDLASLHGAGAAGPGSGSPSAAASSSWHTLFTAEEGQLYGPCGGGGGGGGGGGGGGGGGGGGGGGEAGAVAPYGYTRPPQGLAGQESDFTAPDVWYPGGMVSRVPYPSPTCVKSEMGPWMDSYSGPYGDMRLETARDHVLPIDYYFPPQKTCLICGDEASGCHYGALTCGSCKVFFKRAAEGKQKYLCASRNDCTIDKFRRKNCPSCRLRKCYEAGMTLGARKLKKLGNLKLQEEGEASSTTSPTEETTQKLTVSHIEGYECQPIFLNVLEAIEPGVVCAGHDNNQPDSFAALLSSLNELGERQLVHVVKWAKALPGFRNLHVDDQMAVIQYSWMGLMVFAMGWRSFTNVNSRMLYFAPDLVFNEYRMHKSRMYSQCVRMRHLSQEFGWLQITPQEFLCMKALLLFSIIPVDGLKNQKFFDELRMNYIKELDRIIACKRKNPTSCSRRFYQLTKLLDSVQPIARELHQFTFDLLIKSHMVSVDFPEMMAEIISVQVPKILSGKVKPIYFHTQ

Regarding `NC1=NC(=O)C(c2ccccc2)O1` (configuration not stated), the result in [1], in experiment [2], in [4], in experiment [7] and in [9] was inactive. Moreover, the Potency entry in [3], in experiment [5], in experiment [6], in experiment [8], in experiment [10] and in [11] was “inactive” throughout. Further, the Potency entry in [12], in experiment [13], in experiment [14], in experiment [15] and in experiment [16] was “inactive” each time.
Turning to `CCC1(c2ccccc2)C(=O)N=C(O)NC1=O` (configuration not stated), the outcome in [1], in experiment [7] and in [9] was inactive. Further, the Potency result in [17], in [3], in [5], in experiment [6], in experiment [8] and in experiment [10] was “inactive” each time. In addition, the Potency entry in experiment [11], in [12], in experiment [13], in [18], in [14] and in [15] was “inactive” in each case. In addition, in experiment [16], the Potency entry is “inactive”.
Regarding `COc1ccc(C(=O)N2CCCC2=O)cc1`, the result in experiment [1], in experiment [2], in experiment [4] and in [7] was inactive. Also, the Potency result in experiment [3], in experiment [5], in experiment [6], in experiment [8], in experiment [11] and in experiment [12] was “inactive” in each case. Further, the Potency entry in [13], in experiment [14] and in [15] was “inactive” each time.
Turning to `CCCCOC(=O)c1ccccc1N`, the result in experiment [1], in experiment [4], in experiment [7] and in experiment [9] was inactive. For the same molecule, the Potency result in [3], in [5], in experiment [6], in experiment [8], in experiment [10] and in experiment [11] was “inactive” throughout. Moreover, the Potency result in experiment [13] and in experiment [16] was “inactive” in each case.
For `CN1C[C@@H](NS(=O)(=O)N(C)C)C[C@@H]2c3cccc4c3c(cn4C)C[C@H]21`, the outcome in experiment [1], in experiment [2], in experiment [4], in experiment [7] and in experiment [9] was inactive. For the same molecule, the Potency entry in experiment [3], in experiment [6], in [8], in experiment [10], in experiment [11] and in experiment [13] was “inactive” throughout. Besides, the Potency entry in [14], in [15] and in [16] was “inactive” throughout.
Consider `COC(C)(C)C`, for which the result in [1], in [4], in experiment [7] and in [9] was inactive. The Potency entry in [3], in experiment [5], in experiment [6], in [8], in [10] and in [11] was “inactive” throughout. Also, the Potency entry in [12], in experiment [13], in [14], in [15] and in [16] was “inactive” each time.
`CC(CC(C#N)(c1ccccc1)c1ccccc1)N(C)C` (configuration not stated): the result in experiment [1], in [4], in experiment [7] and in experiment [9] was inactive. The Potency entry in experiment [3], in [8], in experiment [11], in experiment [18], in experiment [14] and in experiment [15] was “inactive” in each case. Besides, the Potency in [12] is 60.8 µM (active).
As for `O=C(N[C@H]1CN2CCC1CC2)c1cc2ccoc2cn1`, the Potency result in experiment [19], in experiment [17], in experiment [5], in [6], in experiment [8] and in experiment [10] was “inactive” throughout. The Potency result in experiment [11], in [20], in [13], in experiment [18], in experiment [14] and in [15] was “inactive” throughout. Further, the molecule was classed as inactive in [4], in [7] and in [9].
